Values joined by “and” are separate entries in the source; they are usually repeats but may differ in a detail not shown here. Equal values may be shown once. Screen size: about 16,000 compounds; about 5,800 (36%) were called active. Inconclusive results (about 23%) are left out. The call rests on the fitted dose curve; in most records, active means well fitted curve in the direction sought with a large enough effect; inconclusive means small, poorly fitted or top-dose-only effect, or effect the other way; inactive means no such curve, though single readings can be large or run the other way. The list shows a part of the results. The source holds several records for some structures; these can differ, active in one and inactive in another.
molecular target: Cytochrome P450 2C19 (Homo sapiens) (UniProt P33261); assay: Cytochrome panel assay with activity outcomes; details: recombinant CYP, pro-luciferin dealkylation, luminescence, p450-cyp2c19; series mostly up to 57.1 µM; activity, negative = inhibition: at the top concentration
Sequence (P33261 whole entry, looked up): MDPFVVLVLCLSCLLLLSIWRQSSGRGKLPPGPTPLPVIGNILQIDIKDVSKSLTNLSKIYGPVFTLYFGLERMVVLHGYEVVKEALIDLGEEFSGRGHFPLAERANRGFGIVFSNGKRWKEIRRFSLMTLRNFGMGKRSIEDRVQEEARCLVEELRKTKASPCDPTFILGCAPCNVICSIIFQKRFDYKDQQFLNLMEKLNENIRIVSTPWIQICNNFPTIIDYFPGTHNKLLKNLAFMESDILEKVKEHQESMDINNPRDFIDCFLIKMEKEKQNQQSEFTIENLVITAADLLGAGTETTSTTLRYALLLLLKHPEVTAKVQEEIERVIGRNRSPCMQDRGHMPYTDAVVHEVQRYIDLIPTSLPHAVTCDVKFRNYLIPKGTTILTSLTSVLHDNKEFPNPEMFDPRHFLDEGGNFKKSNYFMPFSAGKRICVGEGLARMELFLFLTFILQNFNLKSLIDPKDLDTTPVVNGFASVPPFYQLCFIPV
On the % scale 0 is the no-effect control and ±100 the full control effect.

Row | Structure (SMILES) | activity, negative = inhibition | AC50
1 | Cn1c(=O)c2[nH]c(CCCc3ccc([N+](=O)[O-])cc3)nc2n(C)c1=O | 6.48% [at 11.4 µM] (inactive) | –
2 | O=C(NCCc1ccc(Cl)cc1)C1CCN(S(=O)(=O)N2CCC3(CC2)OCCO3)CC1 | – | 4.47 µM (active)
3 | CC(=O)NNc1nc2ccccc2s1 | -2.18% (inactive) | –
4 | O=C1C2[C@@H](c3ccccc3)N[C@@H](c3ccccc3)C1[C@H](c1ccccc1)N[C@H]2c1ccccc1 | -2.21% [at 11.4 µM] (inactive) | –
5 | Cc1nc2cnc(N(C)C)nc2n(-c2ccccc2)c1=O | 5.33% (inactive) | –
6 | c1cn(-c2ncnc3ccc(-c4ccoc4)cc23)cn1 | – | 10 µM (active)
7 | FC(F)(F)c1cc(CN2CCCC3(CCNCC3)C2)cc(C(F)(F)F)c1 | 24.6% (inactive) | –
8 | COc1ccc(S(=O)(=O)NC2(C(F)(F)F)N=C3SCCN3C2=O)cc1 (stereo not given) | – | 22.4 µM (active)
9 | CC(C)(C)c1ccc(O)c(CN(Cc2cc(C(C)(C)C)ccc2O)C2CCCCC2)c1 | – | 1.58 µM (active)
10 | Cc1ccccc1-c1nc(NC2CC2)c2ccccc2n1 | -33.8% (inactive) | –
11 | Cc1cc(Cc2c(C)c(C)c(Cc3cc(C)cc(C(C)(C)C)c3O)c(C)c2C)c(O)c(C(C)(C)C)c1 | 37.4% [at 11.4 µM] (inactive) | –
12 | FC(F)(F)c1ccccc1-c1cc(NCCN2CCOCC2)ncn1 | 15.6% (inactive) | –
13 | c1ccc([C@H](CCN2CCCC2)c2ccccn2)cc1 | -19.9% [at 11.4 µM] (inactive) | –
14 | O=C1/C(=C/c2ccccc2)[C@@H](NC2CCCCC2)c2ccccc21 | – | 1.26 µM (active)
15 | CC(=O)Nc1ccc2c(c1)OCCOCCOc1cc(NC(C)=O)ccc1OCCOCCOCCO2 | -22.4% (inactive) | –
16 | O=C(c1cccc(F)c1)N1CCC2(CCCN(Cc3ccncc3)C2)CC1 | – | 10 µM (active)
17 | Cc1ccccc1C(=O)c1c[nH]c(C(=O)NCC2CCCO2)c1 (stereo not given) | – | 1 µM (active)
18 | CCn1nc2cc(C(=O)NCC34CC5CC(CC(C5)C3)C4)ccc2c1OC | – | 22.4 µM (active)
19 | N#Cc1cccc(NC(=O)N2CCCC3(CCN(C(=O)c4cc(C(F)(F)F)cc(C(F)(F)F)c4)CC3)C2)c1 | -40.9% (inactive) | –
20 | COc1ccc(CCn2c(=N)c(C(=O)NCc3ccco3)cc3c(=O)n4ccccc4nc32)cc1 | – | 11.2 µM (active)
21 | CN1CCC2(CC1)CCN(S(=O)(=O)c1ccccc1)CC2 | 2.37% (inactive) | –
22 | CCC(CC)C(=O)Nc1cccc(/C(C)=N\NC(=O)c2ccc(C)s2)c1 | 1.98% (inactive) | –
23 | CC1CCN(C(=O)C2CCN(S(=O)(=O)c3cccc4nonc34)CC2)CC1 | – | 11.2 µM (active)
24 | CC(c1ccc(Cl)cc1)n1c(-c2ccc3ccccc3n2)n[nH]c1=S (stereo not given) | – | 0.447 µM (active)
25 | CCn1c(SCC(=O)Nc2nc3ccc(C)cc3s2)nc2c(c1=O)SC(C)C2 (stereo not given) | – | 2.82 µM (active)

Row | Structure (SMILES) | activity, negative = inhibition | AC50
26 | O=C(c1ccccc1)c1c[nH]c(C(=O)NCc2cccnc2)c1 | – | 14.1 µM (active)
27 | COc1ccc(CC(=O)N2CCN(c3ccc(C4=NNC(=O)CC4C)cc3)CC2)cc1 (stereo not given) | -18.7% (inactive) | –
28 | O=c1c(-c2cccs2)nc2cnc(N3CCOCC3)nc2n1-c1ccccc1 | -11.6% (inactive) | –
29 | CC(=O)OCC(=O)[C@@]1(O)[C@H](C)C[C@@H]2[C@H]3CCC4=CC(=O)C=C[C@]4(C)[C@]3(F)[C@@H](O)C[C@@]21C | – | inactive
30 | CC(O)(CS(=O)(=O)Cc1ccc(Cl)cc1)C(=O)Nc1cccc(C(F)(F)F)c1 (stereo not given) | – | 7.94 µM (active)
31 | COC(=O)[C@@H]1C[C@H]1[C@@H](NC(=O)c1ccccc1)c1ccccc1 | – | 1.26 µM (active)
32 | Cc1nn(Cc2ccc([N+](=O)[O-])cc2)c(=O)n1-c1cccc(F)c1 | – | 11.2 µM (active)
33 | CCS(=O)(=O)N1CCC[C@H]2CN3CCc4cc(OC)ccc4[C@@H]3C[C@@H]21 | -31.5% (inactive) | –
34 | COc1cc(/C=C2/C(=N)N3C=CSC3=NC2=O)ccc1OCCCOc1ccccc1C | – | 7.94 µM (active)
35 | C[N+]1(CCC[N+]2(C)C[C@H]3[C@H](C2)[C@H]2C=C[C@@H]3CC2)CCOCC1 (stereo not given in full) | -6.43% [at 11.4 µM] (inactive) | –
36 | Cc1ccc(S(=O)(=O)Nc2nc(C)c(NC(=O)Nc3ccc(Cl)cc3Cl)s2)cc1 | – | 14.1 µM (active)
37 | c1ccc(SCCc2ccncc2)cc1 | – | 447 nM (active) and 794 nM (active)
38 | CCCCNC(=S)NNC(=O)c1csc2c1CCC(C)C2 (stereo not given) | – | 3.98 µM (active)
39 | CC(=O)Nc1cccc(C(=O)OC(C(=O)c2ccc(C)c(C)c2)c2ccccc2)c1 (stereo not given) | – | 3.98 µM (active)
40 | CO[C@H]1COC(=O)[C@H](C)NC(=O)C/C=C\[C@@H](C)[C@H](OC)COC(=O)[C@@H](OCc2ccccc2)/C=C\[C@@H]1C | 1.79% [at 11.4 µM] (inactive) | –
41 | CCOc1ccc2[nH]c(=O)c(CN(CCc3ccccc3)C(=O)N3CCOCC3)cc2c1 | – | 11.2 µM (active)
42 | O=C1[C@H]2[C@H]3[C@H](O)[C@H](O)C/C(=N/OCc4ccccc4)[C@@H]3CC[C@@H]2C(=O)N1C[C@@H]1CCCO1 | -0.01% [at 11.4 µM] (inactive) | –
43 | COc1ccc(OCC(=O)NNC(=O)c2ccc(-c3ccccc3)cc2)cc1 | -9.31% (inactive) | –
44 | C[C@H]1CC(C)(C)C[C@@](OCCN2CCCCC2)(c2ccccc2)C1 | -2.08% [at 11.4 µM] (inactive) | –
45 | CCOc1cc(/C=N/NC(=O)CNc2cccc(C)c2)ccc1OC(=O)c1ccccc1 | – | 10 µM (active)
46 | C[C@@]12C(=O)OC(=O)[C@@]1(C)[C@@H]1CC[C@@H]2O1 | -37.1% (inactive) | –
47 | COc1ccc(C(=O)Nc2ccc(C(=O)OCC(=O)c3ccccc3)cc2)cc1 | -13.4% (inactive) | –
48 | Oc1c(C(O)(c2ccccc2)c2ccc3ccccc3c2O)ccc2ccccc12 | – | 0.794 µM (active)
49 | CN(Cc1cc2ccccc2[nH]c1=O)S(C)(=O)=O | -24.3% (inactive) | –
50 | CO[C@H]1COC(=O)C/C=C\[C@H](C)[C@@H](NS(=O)(=O)c2ccc(C)cc2)COC(=O)CCC[C@@H]1C | -36% [at 11.4 µM] (inactive) | –

Row | Structure (SMILES) | activity, negative = inhibition | AC50
51 | COc1cccc(CSc2nnc(C(F)(F)F)n2Cc2ccc(F)cc2)c1 | – | 3.16 µM (active)
52 | CCOc1ccc(N2CC(C(=O)NCc3cccc(C)c3)CC2=O)cc1 (stereo not given) | – | 7.94 µM (active)
53 | O=C1C(=O)N(Cc2ccc(Cl)c(Cl)c2)c2ccccc21 | -16.7% (inactive) | –
54 | Cc1cc(NC(=O)c2ccco2)ccc1-n1cnnn1 | – | 17.8 µM (active)
55 | O=C(Oc1ccccc1)N1CCC2(CCCN(c3ccc(-c4ccccc4)cc3)C2)CC1 | 3% (inactive) | –
56 | CC(=O)c1ccc(S(=O)(=O)NC(=O)NC2CCCCC2)cc1 | -9.92% [at 25.6 µM] (inactive) | –
57 | Oc1ccc(/C=N/NC(=S)NCc2ccco2)cc1 | – | 10 µM (active)
58 | CC(C)n1nnnc1SCC(=O)c1ccc2c(c1)OCCO2 | – | 10 µM (active)
59 | N[C@H](C(=O)O)c1ccc(C(=O)O)cc1 | 53.2% (inactive) | –
60 | Cc1ccccc1-c1cc(-c2ccccc2O)on1 | – | 4.47 µM (active)
61 | COc1ccc(NC(=O)CSc2nc3ccccc3cc2Cc2ccccc2)cc1 | – | 0.0282 µM (active)
62 | COc1ccc(C(=O)COC(=O)c2ccc(NC(=O)c3ccccc3)cc2)cc1 | -6.93% (inactive) | –
63 | C[C@@]12CCC(=O)C=C1CC[C@@H]1[C@@H]2[C@H](O)C[C@]2(C)[C@@H]1CC[C@]2(O)C(=O)CO | 16.8% [at 25.6 µM] (inactive) | –
64 | c1cc(CNCCN2CCNCC2)ccn1 | -34.1% [at 11.4 µM] (inactive) | –
65 | O=C(CN1CCc2ccccc21)NC(=O)NCc1ccco1 | – | 7.94 µM (active)
66 | CC(C)NCCOCCSc1ccc(Cl)cc1 | – | 15.8 µM (active)
67 | C=CCOc1cccc(/C=N/NC(=O)C(=O)NCc2ccco2)c1 | 18.1% (inactive) | –
68 | CCNc1ncc2nc(C)c(=O)n(C)c2n1 | -43.7% (inactive) | –
69 | CC1=CC(C)(C)Nc2ccc(CSc3ccccc3)cc21 | – | 0.316 µM (active)
70 | CC(=O)NS(=O)(=O)c1ccc(NC(=S)NC(=O)c2ccco2)cc1 | 7.63% (inactive) | –
71 | FC(F)(F)c1nc(N2CCCC2)ncc1-c1nnnn1-c1ccccc1 | – | 0.631 µM (active)
72 | Cc1ccc(C(=O)N2CCN(c3cc(=O)[nH]nc3-c3ccccc3)CC2)cc1 | – | 20 µM (active)
73 | O=C(Nc1c(C(=O)N2CCCCC2)cnn1-c1ccccc1)c1ccco1 | -22.6% (inactive) | –
74 | COc1ccc(C(=O)Nc2ccc(Cl)cc2C(=O)NCCN2CCOCC2)cc1 | – | 10 µM (active)
75 | NC(=O)Nc1n[nH]c(-c2ccccc2)n1 | 13.8% [at 11.4 µM] (inactive) | –

Row | Structure (SMILES) | activity, negative = inhibition | AC50
76 | COc1ccc2nc(C)cc(SCC(=O)NNC(=O)COc3ccc(C)cc3)c2c1 | – | 3.16 µM (active)
77 | C=CCNCCOCCOc1ccc(C)cc1[N+](=O)[O-] | -79.6% (inactive) | –
78 | COc1ccc(-c2nn3cnnc3s2)cc1OC | – | 8.91 µM (active)
79 | O=c1[nH][nH]c(C(F)(F)F)c1C=Nc1ccccc1Cl | -12.3% (inactive) | –
80 | CC(C)/C(=N/[N+](C)(C)C)c1ccccc1 | 18.6% [at 11.4 µM] (inactive) | –
81 | O=C(Nc1cccc(F)c1)N1CCC2(CC1)CCN(C(=O)c1csnn1)CC2 | -22.8% (inactive) | –
82 | CCCC(=O)N=C1SC2CS(=O)(=O)CC2N1c1ccc(CC)cc1 (stereo not given) | – | 7.08 µM (active)
83 | CCOc1cc(/C=C2/C(=O)N(c3ccccc3)N=C2C)ccc1OC(=O)c1ccco1 | – | 14.1 µM (active)
84 | C=CC[C@@H]1C=C[C@H](O/N=C(\C)CCN2CCCCc3nc(C)c(C)cc32)[C@H](CO)O1 | 21.2% [at 11.4 µM] (inactive) | –
85 | COc1cccc(-c2cc(C(=O)Nc3cccc(O)c3)no2)c1 | – | 3.16 µM (active)
86 | CCn1c(SCc2cccc(C)c2)nnc1-c1ccccc1 | – | 0.501 µM (active)
87 | O=c1c(-c2ccccc2)nc2cnc(N3CCOCC3)nc2n1C1CC1 | -27.1% (inactive) | –
88 | COC(=O)N1CCC[C@@]2(CCN(c3ccncc3)C2)C1 | 15.9% (inactive) | –
89 | Cc1cc(NC(=O)C2=C(O)c3ccccc3S(=O)(=O)N2C)no1 | -6.42% [at 25.6 µM] (inactive) | –
90 | CSc1cc(C)nc(NC(C)=O)n1 | – | 7.94 µM (active)
91 | CCN(CC)S(=O)(=O)c1ccc2c3c(cccc13)C(=O)S2 | – | 1 µM (active)
92 | Cc1ccc(N=Cc2cc(C)n(C3CCCC3)c2C)cc1 | – | 17.8 µM (active)
93 | CSc1nc(C)cc(SC(C(C)=O)C(=O)Nc2ccccc2)n1 (stereo not given) | -50.3% (inactive) | –
94 | N[C@@H](Cn1cc(F)c(=O)[nH]c1=O)C(=O)O | -26.3% (inactive) | –
95 | CN(C)c1ncc2nc(-c3ccc(F)cc3)c(=O)n(CCC#N)c2n1 | -22.4% (inactive) | –
96 | Cc1cc(C)c(S(=O)(=O)Nc2ccccc2C(F)(F)F)c(C)c1 | – | 0.1 µM (active)
97 | O=S(=O)(c1ccccc1)N1CCC[C@@]2(CCN(c3cccc(-c4ccccc4)c3)C2)C1 | -36% (inactive) | –
98 | C[C@@H]1CN(CCCn2c3ccccc3c3ccccc32)C[C@H](C)N1 | – | 3.16 µM (active)
99 | O=C(NCCc1ccc(Cl)cc1)c1ncn[nH]1 | -101% (inactive) | –
100 | CCn1c(CCCc2nc3c([nH]2)c(=O)n(C)c(=O)n3C)nc2c1c(=O)n(C)c(=O)n2C | 2.28% [at 11.4 µM] (inactive) | –

Reference: PubChem BioAssay AID1851 (National Center for Advancing Translational Sciences (NCATS), 2009)
